# In PubChem BioAssay (NCATS):
# Records with an inconclusive call do not appear. Where a call stands in place of a potency, no number is given. Values without a mark were called inactive. Activity calls are given as the source filed them. Calls come from the whole dose curve; as a rule, active = well fitted inhibition curve with a large enough effect; inconclusive = small, poorly fitted or top-dose-only effect; inactive = flat fitted curve, though single readings scatter.
# Assay: Primary qHTS for inhibitors of nuclear receptor binding SET domain protein 2 (NSD2) in an isogenic RCH-ACV NSD2 p.E1099K mutant (9B) (AID 1645876); note: nearly all actives have a fitted effect of over 70% in size
# Details: RCH-ACV (leukaemia line) NSD2 E1099K (9B) viability, CellTiter-Glo, 72 h; series mostly up to 44.9 µM
SMILES,Potency,"activity change, negative = viability loss",outcome
NC1Nc2ccccc2C1(N)CC1NC(=O)C(Cc2ccccc2)NC(=O)C(Cc2ccccc2)NC1=O (stereo not drawn),inactive,–,–
O=C(O)c1ccc(NC(=O)[C@H](CC2CCCC2)n2cnc(C(F)(F)F)c2)nc1,inactive,–,–
C/C(=C\CCC1(C)C2CC3C(C2)C31C)C(=O)O (stereo not drawn),inactive,–,–
CCC(C)/C=C(C)/C=C/C1=CC2=C(Cl)C(=O)C(C)(OC(C)=O)C(=O)C2=CN1C(CC(=O)O)C(=O)O (stereo not drawn),inactive,–,–
CC(C)c1ccc2c(c1)CCC1[C@](C)(C(=O)O)CCC[C@]21C (stereo partly drawn),inactive,–,–
COCC1OC(n2cnc3c(=O)[nH]cnc32)C(O)C1O (stereo not drawn),inactive,–,–
OCC(O)C(c1c[nH]c2ccccc12)c1c[nH]c2ccccc12 (stereo not drawn),inactive,–,–
COc1cc(CC2COC(c3ccc(OC4OC(CO)C(O)C(O)C4O)c(OC)c3)C2CO)ccc1O (stereo not drawn),inactive,–,–
C/C=C(/C)C(=O)OC1C(OC(C)=O)C23C(O)OC4(CCC5C6(C)CCC(OC7OC(C(=O)O)C(O)C(OC8OC(CO)C(O)C(O)C8OC8OC(C)C(O)C(O)C8OC8OCC(O)C(O)C8O)C7OC7OC(CO)C(O)C(O)C7O)C(C)(C)C6CCC5(C)C4(C)CC2OC(C)=O)C3CC1(C)C (stereo not drawn),–,4.87% [at 9.23 µM],–
Fc1cccc(CN(C2=NCCN2)c2c(Cl)cccc2Cl)c1,inactive,–,–
CC1(C(=O)O)CC[C@]2(C(=O)OC3OC(CO)C(O)C(O)C3O)CC[C@]3(C)C(=CCC4[C@@]5(C)CC[C@H](OC6OCC(O)C(O)C6OC6OC(CO)C(O)C(O)C6O)C(C)(C)C5CC[C@]43C)C2C1 (stereo partly drawn),–,-7.26% [at 9.23 µM],–
C[C@@H]1O[C@@H](O[C@H]2[C@H](O[C@H]3[C@H](O[C@H]4CC[C@@]5(C)C(CC[C@]6(C)C5CC=C5[C@@H]7CC(C)(C)C[C@@H](O)[C@]7(C)CC[C@]56C)[C@@]4(C)CO)O[C@H](C(=O)O)[C@@H](O)[C@@H]3O)O[C@H](CO)[C@H](O)[C@@H]2O)[C@H](O)[C@H](O)[C@H]1O (stereo partly drawn),–,–,inactive [at 9.23 µM]
C=C(C(=O)O)C1CC(O)C2(C)CCCC(C)(O)C2C1 (stereo not drawn),inactive,–,–
O=C(OC[C@H]1O[C@H](O[C@]2(CO)O[C@H](CO)[C@@H](O)[C@@H]2O)[C@H](O)[C@@H](O)[C@@H]1O)c1ccc(O)cc1,inactive,–,–
CC1(C)CC[C@]2(C(=O)O)CC[C@]3(C)C(=CCC4[C@@]5(C)C(=O)C[C@H](O)[C@@](C)(CO)C5CC[C@]43C)[C@@H]2C1 (stereo partly drawn),inactive,–,–
CC(=O)OC1C(O)/C(C)=C\C2C(OC(=O)c3ccccc3)C(C)CC2(OC(C)=O)C(OC(C)=O)C(C)/C=C/C(C)(C)C1OC(C)=O (stereo not drawn),inactive,–,–
COc1cc(O)cc(O[C@@H]2O[C@H](CO)[C@@H](O[C@@H]3OC[C@](O)(CO)[C@H]3O)[C@H](O)[C@H]2O)c1OC,inactive,–,–
O=C(O)CCc1cccc(O)c1O[C@@H]1O[C@H](CO)[C@@H](O)[C@H](O)[C@H]1O,inactive,–,–
C=C1C(=O)OC[C@H]2C(C(=O)O)=CC3CC(C)(C)C[C@@]132 (stereo partly drawn),inactive,–,–
C[C@H](/C=C/[C@@]1(O)[C@H](C)CC(=O)CC1(C)C)O[C@@H]1O[C@H](CO[C@@H]2OC[C@@H](O)[C@H](O)[C@H]2O)[C@@H](O)[C@H](O)[C@H]1O,inactive,–,–
CC1CC(=O)[C@]2(O)C(C(=O)OCCc3ccc(O)cc3)=CO[C@@H](O[C@@H]3O[C@H](CO)[C@@H](O)[C@H](O)[C@H]3O)[C@H]12 (stereo partly drawn),inactive,–,–
CC(=O)/C=C/[C@H]1[C@](C)(O)[C@@H](O)[C@H](O)C2C(C)(C)CCC[C@@]21C (stereo partly drawn),inactive,–,–
CC(C)(O)C(O)C(=O)OCc1ccc(O[C@@H]2O[C@H](CO)[C@@H](O)[C@H](O)[C@H]2O)cc1 (stereo partly drawn),inactive,–,–
CC1CCC2C(C)(C)[C@H](O)CC[C@]2(C)C12Cc1c(O)cc3c(c1O2)CN(C(CCC(=O)O)C(=O)O)C3=O (stereo partly drawn),inactive,–,–
NC[C@@H]1O[C@@H](O[C@@H]2[C@@H](O[C@@H]3O[C@H](CO)[C@@H](O)[C@H]3O)[C@H](O)[C@@H](N)C[C@H]2N)[C@@H](N)[C@H](O)[C@H]1O,–,4.31% [at 9.23 µM],–
CC/C=C\CC1C(CC(=O)O)CCC1OC1OC(CO)C(O)C(O)C1O (stereo not drawn),inactive,–,–
C=CC(C)(O)CC/C=C(\C)C(=O)O[C@@H]1[C@@H](O)[C@H](OC(C)(C=C)CC/C=C(\C)C(=O)O)O[C@H](CO)[C@H]1OC(=O)/C(C)=C/CCC(C)(O)C=C (stereo partly drawn),inactive,–,–
CC1(C)CCCC2(C)c3c4c(c(=O)oc(=O)c3=CCC12)=CCC1C(C)(C)CCCC41C (stereo not drawn),inactive,–,–
